Screening results: PubChem, several laboratories
RecA splice inh: Mtb RecA intein splicing inhibitors, primary screen, biochemical, fluorescence, HTS; Protein RecA (Mycobacterium tuberculosis (strain ATCC 25618 / H37Rv)), P9WHJ3; cell-free RecA intein splicing; inhibition, % (no concentration beside the values); 290,000 compounds, 0.75% hits; AID 2221, 2009; in the data active = inhibition above about 30%;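 note: 0% = vehicle wells and 100% = reference inhibitor control wells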
Target sequence (P9WHJ3 whole entry, looked up, canonical isoform): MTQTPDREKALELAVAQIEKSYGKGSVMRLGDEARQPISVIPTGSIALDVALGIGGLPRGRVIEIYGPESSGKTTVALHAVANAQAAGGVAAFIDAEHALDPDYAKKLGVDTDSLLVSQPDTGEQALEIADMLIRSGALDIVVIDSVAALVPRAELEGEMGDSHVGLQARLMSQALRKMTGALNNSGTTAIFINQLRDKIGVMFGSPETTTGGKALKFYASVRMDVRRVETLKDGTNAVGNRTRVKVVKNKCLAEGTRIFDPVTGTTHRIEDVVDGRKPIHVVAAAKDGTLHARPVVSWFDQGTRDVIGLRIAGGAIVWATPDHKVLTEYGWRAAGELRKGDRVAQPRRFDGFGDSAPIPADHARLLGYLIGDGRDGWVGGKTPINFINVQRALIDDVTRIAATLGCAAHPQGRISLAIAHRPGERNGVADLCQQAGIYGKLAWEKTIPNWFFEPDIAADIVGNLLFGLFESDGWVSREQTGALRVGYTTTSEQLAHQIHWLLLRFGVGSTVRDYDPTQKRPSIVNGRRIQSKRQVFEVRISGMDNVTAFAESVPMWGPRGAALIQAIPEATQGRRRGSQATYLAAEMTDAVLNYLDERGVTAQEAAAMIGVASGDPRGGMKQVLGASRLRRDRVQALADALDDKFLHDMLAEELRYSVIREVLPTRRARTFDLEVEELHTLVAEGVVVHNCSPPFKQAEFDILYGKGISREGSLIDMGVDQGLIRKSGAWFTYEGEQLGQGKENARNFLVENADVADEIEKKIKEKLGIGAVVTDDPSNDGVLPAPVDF
Mtb betalactam: beta-lactam sensitization of Mtb H37Rv, H37Rv. M. tuberculosis H37Rv growth with meropenem, percent inhibition. inhibition, % at 25 µM. AID 434955, 2010. 330,000 compounds, 0.27% hits; call rule not given here;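 note: growth measured after seven days incubation then overnight dye step; 0% = bacteria only wells and 100% = bacteria with antibiotic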
Mtb FBA inh: Mtb FBA enzyme inhibitors, primary screen, biochemical, fluorescence, strain H37Rv. 360,000 compounds, 2.3% hits. inhibition, % at 1 µM. purified M. tuberculosis FBA, fluorescence read-out; in the data active = inhibition above about 27%;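 note: 0% = vehicle and 100% = reference inhibitor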
Rv3671c protease: Rv3671c serine protease inhibitors, primary screen, biochemical, fluorescence polarization, M. tuberculosis H37Rv; P9WHR9; inhibition, % at 5.96 µM; 320,000 compounds, 0.048% hits; AID 2606, 2010; in the data active = inhibition above about 38%;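 note: extracellular domain of Rv3671c used as enzyme; 0% = enzyme with DMSO and 100% = no enzyme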
GDH-TPI counter: GDH-TPI coupling enzyme inhibitors, primary screen, artefact control for M. tuberculosis FBA inhibitor project, biochemical, absorbance, full deck; GDH-TPI coupled enzyme counterscreen, NADH absorbance; inhibition, % at 4.8 µM; 360,000 compounds, 1.2% hits; AID 588335, 2011; in the data active = inhibition above about 30%;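 note: 0% = DMSO wells and 100% = wells lacking the enzyme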
Mtb UGM inh: M. tuberculosis UGM enzyme inhibitors, primary screen, biochemical, fluorescence polarization, single point. 320,000 compounds, 0.06% hits. purified UGM, fluorescence polarization probe displacement. inhibition, % at 10 µM. UDP-galactopyranose mutase (Mycobacterium tuberculosis (strain ATCC 25618 / H37Rv)), …; in the data active = inhibition above about 10%, passing the limit was not always enough
Starred values were filed as active, the others as inactive; ? = inconclusive; . = not tested or not shown; + = active, no number. An excerpt weighted towards active compounds, which were near 4% of everything screened.

SMILES	RecA splice inh	Mtb betalactam	Mtb FBA inh	Rv3671c protease	GDH-TPI counter	Mtb UGM inh
Cc1[nH]n2c(=O)c3c(nc2c1-c1ccc(F)cc1)CCCC3	-4	100	5	1	4	-1
CCOc1cc(/C=N/NC(=O)C(=O)N/N=C/c2ccc(O)c(OCC)c2)ccc1O	-8	-1	-3	7	51*	-2
CC(C)Cn1c(N)c(C(=O)COC(=O)c2cc(S(=O)(=O)N3CCOCC3)ccc2Br)c(=O)n(C)c1=O	.	-7	0	-8	0	4
Cc1ccc(S(=O)(=O)N2CCOCC2)cc1NC(=O)c1ccc(F)cc1F	.	-2	0	-2	-6	1
O=C(C=Cc1ccc2c(c1)OCO2)C1CC1	.	.	1	.	36*	.
COC(=O)Cn1c(O)c(N=NC(=O)CNC(=O)c2ccncc2)c2ccccc21	2	-2	1	-8	38*	-2
OC(COC(c1ccccc1)c1ccccc1)CN1CCc2ccccc2C1 (stereo not given)	4	3	1	5	5	-3
COc1ccc(CCN(C)Cc2ccc(C(=O)Nc3ccccc3)cc2)cc1OC	0	87	1	0	4	-1
O=c1c(N=Nc2ccc(O)cc2)c(-c2ccccc2)[nH]n1-c1ccc([N+](=O)[O-])cc1	2	.	-2	17	-13	2
CCOC(=O)C1=CCN(S(=O)(=O)c2ccccc2)C1c1ccc(Cl)cc1 (stereo not given)	.	.	-3	.	.	.
COc1cccc(N2CC(=O)Nc3c(oc4nc(-c5ccccc5)cc(C)c34)C2=O)c1	1	54	2	8	35*	1
O=C(O)c1cccc(-c2ccccc2)c1O	.	.	116*	.	-4	.
C=CCNc1oc(-c2ccc(-c3ccccc3)cc2)nc1C#N	.	99	1	5	2	.
CN(C(=O)NC(=O)C1=C(N2CCOCC2)/C(=C/c2ccccc2)CC1)S(C)(=O)=O	-15	1	114*	0	29	-1
O=C(N/N=C/c1ccc(Br)s1)c1c[nH]c2ccccc12	1	?	0	-10	40*	2
COc1ccc(O)c(/C=N/NC(=O)CCC(=O)Nc2ccc(F)cc2)c1	-17	0	9	6	5	-2
O=C(/C=C/Nc1cccc(C(F)(F)F)c1)c1ccc(Oc2ncccn2)cc1	-4	3	-1	-7	32*	-1
O=C1C(F)=CC(COC(c2ccccc2)(c2ccccc2)c2ccccc2)OC1n1cc(F)c(=O)[nH]c1=O (stereo not given)	.	.	-2	.	-3	.
Cc1n[nH]c(=O)c2c(NC(=O)CSc3nnc(-c4ccco4)n3C)oc(C)c12	.	-2	3	-6	8	47*
Cc1cc2oc(=O)cc(CN3CCC(C)CC3)c2cc1Cl	4	29	1	-22	0	2
COC(=O)c1ccc(C(c2c(C)n(C)n(-c3ccccc3)c2=O)c2c(C)n(C)n(-c3ccccc3)c2=O)cc1	-3	-2	0	-2	4	1
O=C(N/N=C/c1ccc(Br)o1)/C(=C/c1ccc([N+](=O)[O-])cc1)NC(=O)c1ccccc1	10	3	3	6	47*	2
CCOc1cc(N2CCOCC2)c(OCC)cc1NC(=O)C(NC(=O)c1c(F)cccc1F)C(C)C (stereo not given)	.	.	2	.	1	.
CCOP(=O)(OCC)c1nc(-c2ccccc2Cl)oc1N1CCOCC1	0	-1	5	-6	-6	1
Cn1cccc1/C=N/NC(=O)c1cccnc1	0	4	-2	4	48*	1
SMILES	RecA splice inh	Mtb betalactam	Mtb FBA inh	Rv3671c protease	GDH-TPI counter	Mtb UGM inh
O=C(O)c1nc(Cl)c(Cl)c(N/N=C/c2ccccc2C(F)(F)F)c1Cl	5	7	-2	-1	31*	-4
COc1ccc(C(O)c2ncc(-c3ccccc3C)[nH]2)cc1 (stereo not given)	.	.	9	.	-1	.
COc1ccc(Br)cc1[C@H]1[C@@H]2C=CCC[C@@]2(C)C(=O)N1Cc1ccccc1	32*	3	6	-2	10	1
O=C1NCCCc2c1oc1cc(Br)c(O)c(Br)c21	-13	-4	-1	6	21	-1
CCC(NC(=O)Cc1c(C)c2cc3c(cc2oc1=O)OC(C)(C)CC3)C(=O)O (stereo not given)	-2	2	+	2	23	2
COc1ccc(NC(=O)COC(=O)c2cc(C)oc2C)c([N+](=O)[O-])c1	.	-5	-1	-7	4	.
COCCNC(=O)/C(C#N)=C/c1cccs1	-1	-3	0	3	48*	-1
CCN1CCCC1CNC(=O)c1ccc2c(c1)NC(=O)/C(=C\c1ccc(OC)c(OC)c1)S2 (stereo not given)	-1	20	-1	-12	31*	1
COc1cccc(C=C2SC(=S)NC2=O)c1	.	.	-2	.	31*	.
CCCc1cc(=O)[nH]c(SCC(=O)Nc2sc3c(c2C(N)=O)CCCC3)n1	.	0	1	-3	7	-1
C/C(=C\C(=O)c1ccccc1)NCc1ccc(F)cc1	3	-5	3	-13	31*	0
C=CCn1c(NS(=O)(=O)c2ccccc2)c(S(=O)(=O)c2ccc(C)cc2)c2nc3ccccc3nc21	-1	-3	14	-233	8	3
Cc1ccc(-c2cc(-c3ccccc3)cc(-c3ccccc3)[n+]2-c2ccccc2)cc1	9	100	10	10	7	0
CCn1cc(C(=O)N2CCN(c3ccc(C(C)=O)cc3)CC2)c2cc(OC)c(OC)cc2c1=O	.	-1	2	3	36*	5
CCOC(=O)C1(C)CCCN1C(=O)c1snnc1C (stereo not given)	.	.	-3	.	6	.
Cn1cc(C(=O)N/N=C/c2cccs2)c2ccccc21	1	1	-1	-6	43*	-1
CC(=O)Nc1ccc(NC(=S)NC(=O)/C=C/c2ccco2)cc1	0	10	2	-1	6	0
Cc1ccc(-n2nc(C)c3c(C)c(CCC(=O)NCCCOC(C)C)c(C)nc32)cc1	-1	5	25	.	10	-4
COc1ccc(/C=N/Nc2ccc(C(=O)O)cc2)cc1OC	-1	5	-2	6	47*	-1
CCOC(=O)N1CCN(c2c(-c3ccc(C)cc3)c(=O)c2=O)CC1	.	9	2	-7	34*	0
COc1cc2c(cc1OC)n(CC(=O)NC1CCCCCC1)n1c(C)cc(=O)nc21	0	0	113*	-9	12	3
CC(=O)Nc1ccc(Nc2cc(C)nc3ccccc23)cc1	0	-7	-1	-6	38*	0
Cn1c(=O)c2cc(NC(=S)NC3CC3)ccc2n1Cc1ccc(F)cc1	.	.	14	.	10	.
